Data from PubChem BioAssay (EPA / NIEHS).
Inconclusive results are not listed. Calls of active or inactive are those of the source. How the source made its calls, unless noted: active means hit-call score of the fitted dose curve at least 0.9, where 1 is the maximum; inconclusive means response in the unintended direction; inactive means score below 0.9.

How the values were obtained:
[1] = test system: Sodium/Iodide Symporter (NIS), SLC5A5 (gene 6528); experiment: CPHEA_Stoker_NIS_Inhibition_RAIU: CPHEA's Radioactive Iodide Uptake (RAIU) Assay for Sodium/Iodide Symporter (NIS) Inhibition, Stoker and Laws Labs (AID 2283841)
In short: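 hNIS-HEK293T-EPA cells incubated 2 h at room temperature with compound (0.001–100 uM, 0.5% DMSO) and 329 pM final 125I in HBSS/10 mM HEPES, pH 7.4. Intracellular 125I counted; normalised to DMSO maximal uptake, triplicate, three biological replicates.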

[2] = ATG_M_61_XSP2: Attagene TRANS-FACTORIAL Multi-Species (XSP2) HepG2 Assay for M61 Transcription Factor (Internal Marker) (AID 2283835; active means hit-call score of the fitted dose curve at least 0.9, where 1 is the maximum; inactive means score below 0.9;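 further: reporter mRNA of an internal background marker read by RT-PCR and capillary electrophoresis; active means a rise in signal above the DMSO baseline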)
In short: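 HepG2 cells transiently transfected with multiple GAL4-UAS reporter units; 3 nM 6-alpha-fluorotestosterone and 1.5 nM norgestrel present to stimulate androgen receptor. After 24 h compound exposure, reporter mRNA measured by RT-PCR and capillary electrophoresis fluorescence, gain-of-signal versus DMSO baseline.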

[3] = target: zebrafish Thyroid Hormone Receptor beta (TRb), thrb (gene 30607) (UniProt Q9PVE4); experiment: ATG_zfTRb_XSP2: Attagene TRANS-FACTORIAL Multi-Species (XSP1) HepG2 Assay for zebrafish Thyroid Hormone Receptor beta (TRb) (AID 2283836)
Sequence of zebrafish Thyroid Hormone Receptor beta (TRb), thrb (gene 30607) (Q9PVE4 whole entry, looked up, the tested form may be a part): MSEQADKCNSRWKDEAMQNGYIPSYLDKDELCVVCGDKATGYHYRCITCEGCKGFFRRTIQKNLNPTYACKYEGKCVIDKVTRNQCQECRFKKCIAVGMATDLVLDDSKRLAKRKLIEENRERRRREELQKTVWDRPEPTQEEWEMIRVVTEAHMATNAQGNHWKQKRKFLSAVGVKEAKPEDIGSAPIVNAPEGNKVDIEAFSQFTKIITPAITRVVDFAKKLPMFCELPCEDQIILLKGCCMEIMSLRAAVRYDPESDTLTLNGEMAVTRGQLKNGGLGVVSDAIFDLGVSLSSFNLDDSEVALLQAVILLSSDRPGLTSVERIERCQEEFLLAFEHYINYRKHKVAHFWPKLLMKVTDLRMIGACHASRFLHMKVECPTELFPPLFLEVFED
In short: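 Fluorescence of labelled reporter cDNA fragments, separated by capillary electrophoresis, gives mRNA induction from exogenous NR-Gal4 chimeras in transiently transfected HepG2 cells after 24 h dosing; 3 nM 6-alpha-fluorotestosterone and 1.5 nM norgestrel included in the run.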

[4] = ATG_XTT_Cytotoxicity_XSP2: Cytotoxicity Assessment in the Attagene TRANS-FACTORIAL Multi-Species (XSP2) HepG2 Assay (AID 2283837)
Experimental: ATG_XSP2_XTT_Cytotoxicity_multi-species is a cell-based, single-readout assay that uses HepG2, a human liver cell line, with measurements taken at 24 hours after chemical dosing in a 24-well plate.ATG_XTT_Cytotoxicity_XSP2 is an assay component measured from the ATG_XSP2_XTT_Cytotoxicity_multi-species assay. It is designed to make measurements of cell number, a form of viability reporter, as detected with fluorescence intensity signals by XTT cytotoxicity assay technology.Data from the assay component ATG_XTT_Cytotoxicity_XSP2 was analyzed into 1 assay endpoint. This assay endpoint, ATG_XTT_Cytotoxicity_XSP2, was analyzed in the positive analysis fitting direction relative to DMSO as the negative control and baseline of activity. Using a type of viability reporter, loss-of-signal activity can be used to understand changes in the viability. Furthermore, this assay endpoint can be referred to as a primary readout, because the performed assay has only produced 1 assay endpoint. To generalize the intended target to other relatable targets, this assay endpoint is annotated to the cell cycle intended target family, where the subfamily is cytotoxicity.
Human liver HepG2 cells are transiently transfected with multiple reporter transcription units (MRTUs) in 6-well plates using FuGene 6 reagent (Roche; 3 ml FuGene/1 mg DNA). The MRTU constructs are regulated by a cis-regulating element (promoter). […] A major difference between the CIS and TRANS system is that in CIS activities of endogenous TFs are measured, whereas the TRANS assay evaluates changes in activities of exogenous, chimeric NR-Gal4 proteins. […] At the end of 24 hour incubation, total RNA was isolated using TriZol reagent (Invitrogen). The isolated RNA is then reverse-transcribed using oligo(dT) primer and Mo-MLV reverse transcriptase (Invitrogen) with DNAse I (Ambion) treatment for 30 min. The one-tenth of the produced cDNA was amplified by PCR using Taq DNA polymerase (Invitrogen) and two reporter sequence-specific primers. The PCR products were fluorescently labeled by primer extension with 6-arboxyfluorescein (6-FAM) 5'-labeled reporter sequence-specific primer (2 min at 95 C, 20 s at 68 C and 10 min at 72 C) and these products were digested with 5U of HpaI (New England Biolabs) for 2h at 37 C. The fragments were purified using Qiaquick PCR columns (Qiagen), analyzed on an ABI 3130xL genetic analyzer (Applied Biosystems) with peak positions identified by using a set of X-rhodamine (ROX)-labeled MapMarker1000 molecular weight standards (BioVentures). The raw capillary electrophoresis data was processed using Attagraph software (Attagene).

[5] = target: human Thyroid hormone Receptor alpha (TRa), THRA (gene 7067) (UniProt P10827); experiment: ATG_hTRa_XSP2: Attagene TRANS-FACTORIAL Multi-Species (XSP2) HepG2 Assay for human Thyroid hormone Receptor alpha (TRa) (AID 2283838)
Sequence of human Thyroid hormone Receptor alpha (TRa), THRA (gene 7067) (P10827 whole entry, looked up, the tested form may be a part): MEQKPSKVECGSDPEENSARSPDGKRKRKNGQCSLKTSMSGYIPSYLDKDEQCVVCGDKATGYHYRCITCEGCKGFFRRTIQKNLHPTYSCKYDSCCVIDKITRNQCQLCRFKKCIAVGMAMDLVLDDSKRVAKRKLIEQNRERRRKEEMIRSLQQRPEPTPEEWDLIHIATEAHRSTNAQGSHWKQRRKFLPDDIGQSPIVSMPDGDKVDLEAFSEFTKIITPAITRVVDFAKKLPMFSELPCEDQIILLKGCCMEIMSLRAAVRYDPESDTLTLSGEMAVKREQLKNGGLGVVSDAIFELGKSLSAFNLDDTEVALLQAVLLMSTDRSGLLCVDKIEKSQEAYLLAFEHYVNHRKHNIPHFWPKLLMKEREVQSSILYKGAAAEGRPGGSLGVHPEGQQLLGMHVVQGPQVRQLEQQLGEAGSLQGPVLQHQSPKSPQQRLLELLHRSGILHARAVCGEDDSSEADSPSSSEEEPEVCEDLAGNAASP
In short: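 HepG2 cells transiently transfected with multiplexed GAL4-UAS reporter units and exogenous NR-GAL4 chimeras; 24 h chemical exposure with 3 nM 6-alpha-fluorotestosterone and 1.5 nM norgestrel present. Reporter mRNA measured by RT-PCR, FAM labelling, HpaI digestion, capillary electrophoresis; gain-of-signal versus DMSO.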

[6] = target: frog Thyroid hormone Receptor alpha (TRa), thra-a (gene 397942) (UniProt P15204); experiment: ATG_frTRa_XSP2: Attagene TRANS-FACTORIAL Multi-Species (XSP2) HepG2 Assay for frog Thyroid hormone Receptor alpha (TRa) (AID 2283839)
Sequence of frog Thyroid hormone Receptor alpha (TRa), thra-a (gene 397942) (P15204 whole entry, looked up, the tested form may be a part): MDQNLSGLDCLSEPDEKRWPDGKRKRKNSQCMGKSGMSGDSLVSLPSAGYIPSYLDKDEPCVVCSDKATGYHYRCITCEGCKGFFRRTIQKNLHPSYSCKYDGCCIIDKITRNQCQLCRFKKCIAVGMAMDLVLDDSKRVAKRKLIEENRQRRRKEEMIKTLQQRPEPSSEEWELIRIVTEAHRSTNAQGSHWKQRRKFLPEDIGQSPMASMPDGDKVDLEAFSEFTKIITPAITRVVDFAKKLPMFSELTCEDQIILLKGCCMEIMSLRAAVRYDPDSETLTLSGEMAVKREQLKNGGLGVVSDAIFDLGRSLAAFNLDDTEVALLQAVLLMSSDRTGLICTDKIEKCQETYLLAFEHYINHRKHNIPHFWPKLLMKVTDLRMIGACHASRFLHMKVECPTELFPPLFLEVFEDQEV
In short: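 Read-out: fluorescent reporter-transcript fragments resolved by capillary electrophoresis after RT-PCR and HpaI cut. Human HepG2 liver cells carry a transfected frog TRα-Gal4 chimera driving a UAS reporter; 24 h exposure, DMSO baseline, positive-direction fit.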

[7] = target: human Thyroid hormone Receptor beta (TRb), THRB (gene 7068) (UniProt P10828); experiment: ATG_hTRb_XSP2: Attagene TRANS-FACTORIAL Multi-Species (XSP2) HepG2 Assay for human Thyroid hormone Receptor beta (TRb) (AID 2283840);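 further: actives raise reporter mRNA so potency reflects agonist-like gain of signal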
Sequence of human Thyroid hormone Receptor beta (TRb), THRB (gene 7068) (P10828 whole entry, looked up, the tested form may be a part): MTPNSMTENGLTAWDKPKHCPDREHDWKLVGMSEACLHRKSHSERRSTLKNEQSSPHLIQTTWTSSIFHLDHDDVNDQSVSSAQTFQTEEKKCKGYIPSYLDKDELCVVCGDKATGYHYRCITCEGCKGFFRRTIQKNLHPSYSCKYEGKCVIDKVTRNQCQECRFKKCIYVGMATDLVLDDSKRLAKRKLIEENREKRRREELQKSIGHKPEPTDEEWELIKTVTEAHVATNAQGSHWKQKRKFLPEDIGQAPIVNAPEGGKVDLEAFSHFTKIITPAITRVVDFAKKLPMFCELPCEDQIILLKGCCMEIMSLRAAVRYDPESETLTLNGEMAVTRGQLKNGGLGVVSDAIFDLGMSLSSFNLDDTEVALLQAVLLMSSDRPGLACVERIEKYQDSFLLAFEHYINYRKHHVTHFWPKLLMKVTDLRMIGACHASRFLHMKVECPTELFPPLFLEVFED
In short: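 Read-out: reporter mRNA induction (RT-PCR, 6-FAM labeling, capillary electrophoresis), gain-of-signal relative to DMSO baseline. Transiently transfected HepG2 TRANS multiplex (NR-Gal4 chimeras, GAL4-UAS reporters), 24 h chemical exposure; medium contained 3 nM 6-alpha-fluorotestosterone plus 1.5 nM norgestrel.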

[8] = CPHEA_Stoker_NIS_Cytotoxicity: Cytotoxicity Assessment for CPHEA's Radioactive Iodide Uptake (RAIU) Assay for Sodium/Iodide Symporter (NIS) Inhibition, Stoker and Laws Labs (AID 2283897)
In short: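 hNIS-HEK293T-EPA cells, human NIS expressed in HEK293T, treated 2 h with chemicals (0.001–100 uM, 0.5% final DMSO). ATP content read by CellTiter-Glo luminescence; loss of signal analysed relative to DMSO.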

Measured: AC50

O=C(O)CCC(F)(C(F)(F)F)C(F)(F)F
inactive: [1]

Oc1ccc(-c2ccccc2)cc1
not listed: [1] | [8]
inactive: all other assays above

CC(C)(C)CC(C)(C)c1ccc(O)cc1
not listed: [4] | [5]
inactive: all other assays above

COP(=O)(OC)O/C(=C\Cl)c1cc(Cl)c(Cl)cc1Cl
not listed: [4] | [5]
inactive: all other assays above

O=C1C2(Cl)C3(Cl)C4(Cl)C(Cl)(Cl)C5(Cl)C3(Cl)C1(Cl)C5(Cl)C24Cl (centres undefined)
active: [7] 10 µM
not listed: [4]
inactive: all other assays above

CC(=O)C=C(C)C
not listed: [1] | [8]
inactive: all other assays above

Fc1ccc(C2(Cn3cncn3)OC2c2ccccc2Cl)cc1 (centres undefined)
inactive: [1] | [8]

O=C(O)C(F)(F)C(F)(F)C(F)(F)C(F)(F)C(F)(F)C(F)(F)C(F)(F)C(F)(F)C(F)(F)C(F)(F)F
inactive: [1]

CC1(C)CCC(Cc2ccc(Cl)cc2)C1(O)Cn1cncn1 (centres undefined)
not listed: [4] | [6]
inactive: all other assays above

CCOP(=S)(OCC)SCSP(=S)(OCC)OCC
inactive: [1] | [8]

O=C(O)C(F)(F)C(F)(F)C(F)(F)C(F)(F)C(F)(F)C(F)(F)F
inactive: [1] | [8]

C[C@]12CC[C@H](O)CC1=CC[C@@H]1[C@@H]2CC[C@]2(C)C(=O)CC[C@@H]12
inactive: [2] | [3] | [7]

Cc1ccc2ccccc2c1C
inactive: [1]

C[C@]12CCC(=O)C[C@@H]1CC[C@@H]1[C@@H]2CC[C@]2(C)[C@@H](O)CC[C@@H]12
inactive: [2] | [3] | [5] | [6]
active: [7] 0.421 µM
